aSyn rescue: rescues yeast growth from alpha-synuclein toxicity; AID 652106; Potency, µM (doses to about 46.1 µM), for inactives: at the top dose growth rescue (activation), hits mostly activators; Yeast expressing alpha-synuclein, growth rescue, BacTiter-Glo, 24 h; actives 0.14% (n = 370,000); also: % of control where 0% means no effect; nearly all actives have a fitted effect of over 65% in size
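Galactose-induced alpha-syn yeast (OD600=0.02, raffinose-pregrown) + pinned cpd, 24 hr, 30 deg C; growth by BacTiter-Glo luminescence. Growth restoration scores as activation.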
Abeta yeast res: compounds reversing amyloid beta toxicity in yeast; yeast expressing A-beta42, growth rescue, OD600, 48 h; response scale: 0% DMSO, 100% iron-clioquinol control; Potency, µM (highest dose often 46.1 µM), hits mostly activators; actives 0.063% (n = 410,000); AID 1347071; also: nearly all actives have a fitted effect of over 55% in size
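Yeast A-beta toxicity model in growth medium with pinned compounds, 48 h at 30 C; growth read as absorbance at 600 nm. Normalized to FeCl3/clioquinol equimolar mix (positive) and DMSO (negative).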
TDP43 rescue: TDP-43 toxicity inhibition in yeast; TDP-43 expressing yeast growth rescue, BacTiter-Glo, 24 h; Potency, µM (titrated, usually from 46.1 µM), for the others: at the highest dose growth rescue (activation), actives largely listed as activators; actives 1.8% (n = 410,000); also: % of control where 0% means no effect; nearly all actives have a fitted effect of over 50% in size
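Cell-based yeast growth screen: TDP-43 expression induced in galactose, inoculum OD600=0.02 after raffinose pregrowth to mid-log. Read-out BacTiter-Glo luminescence at 24 hr, 30 deg C; inhibition of toxicity seen as signal increase.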
FUS yeast rescue: rescues growth of FUS-expressing yeast. Potency, µM (highest dose often 76.6 µM), most hits filed as activators. actives 0.24% (n = 390,000). S. cerevisiae FUS-expressing, growth rescue, OD600, 24 h;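 also: plate controls were DMSO vehicle for no effect and reference control for full effect; nearly all actives have a fitted effect of over 55% in size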
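Toxicity suppression screen in FUS-yeast. Cells induced with 2% galactose, starting OD 0.005, treated 24hr at 30C with compounds at multiple final concentrations; growth by OD600.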
* hit, by the source's call; i = inactive; u = inconclusive; x = no result given; [ ] = remark or other dose. Only some compounds are listed: those with a hit (about 2.1% of all), similar ones and a draw of the others. Calls follow the shape of the dose curve; as a rule, active = well fitted curve in the direction sought with a large enough effect; inconclusive = small, poorly fitted or top-dose-only effect, or another doubt; inactive = no such curve, though single readings can be large; an effect the other way counts as inactive or inconclusive. Potency is read from the fitted curve at half-maximal effect.

SMILES	aSyn rescue	Abeta yeast res	TDP43 rescue	FUS yeast rescue
Cc1ccc(S(=O)(=O)Nc2ccccc2CNc2ccc(Br)cn2)cc1	0%	i	20µM*	x
Nc1ccc(N2CCN(c3ccccc3)CC2)c(F)c1	1%	i	22µM*	i
O=C(Nc1cc(Sc2ccccn2)cc([N+](=O)[O-])c1)c1cccc(F)c1	3%	i	22µM*	x
CC1=C(C)CS(=O)N(S(=O)(=O)c2ccccc2)C1 (stereo not drawn)	-22%	i	13µM*	i
CCOc1ccccc1NC(=O)CSc1nnc(-c2ccco2)o1	0%	i	13µM*	i
O=C(NC1CCCC1)c1cc2c(ccc3ccccc32)o1	-3%	i	11%	x
CC(C)c1cc(C(C)C)c(S(=O)(=O)NC(c2ccccn2)C23CC2C3)c(C(C)C)c1 (stereo not drawn)	u	i	22µM*	u
CC[C@]12c3[nH]c4cc(-c5ccco5)ccc4c3CCN1C(=O)[C@@H](CC(=O)NCc1ccc(OC)c(OC)c1)C[C@@H]2C(=O)N1CCN(C(=O)c2ccco2)CC1	4%	i	19%	35µM*
CC1(OC(=O)c2ccco2)C(=O)C=C2C=C(C3CC3)OC=C2C1=O (stereo not drawn)	-12%	i	11µM*	i
CC1(C)Nc2cccc3c(N=Nc4ccc(N=Nc5ccccc5)c5ccccc45)ccc(c23)N1	-43%	x	x	x
Cc1nc2ccc(NS(=O)(=O)c3ccccc3Cl)cc2s1	21%	i	18µM*	i
COc1ccc(C(=O)/C=C2/C(=O)Nc3ccccc32)cc1OC	2%	i	-2%	u
O=C1CCC[C@H]2C[C@H](NCc3ccc(Br)cc3)CC[C@]23CCCN13	x	x	x	i
CN1C(=O)c2cc(NS(C)(=O)=O)ccc2OC[C@H]2O[C@@H](CC(=O)NCc3ccc(-c4ccccc4)cc3)CC[C@@H]21	x	x	x	i
O=Cc1cccc(OCc2cccc3ccccc23)c1	-1%	i	14µM*	i
c1csc(-c2nc3c4ccccc4c4ccccc4c3[nH]2)c1	3%	i	20µM*	i
CC1(C)NC(=O)N(CCCOc2ccc(Br)cc2Cl)C1=O	-4%	i	5%	u
O=C1C=C(c2cccc(Br)c2)C[C@@H](c2ccc(Cl)cc2)C1	8%	i	0%	i
CCOc1cc(C)c(C(C)C)cc1S(=O)(=O)n1ccnc1CC	x	i	20µM*	i
O=[N+]([O-])c1cccc2[nH]c(CNc3nc(N4CCOCC4)nc4c3ncn4-c3ccsc3)nc12	x	x	x	i
CCNc1nc(NC(C)C)nc(SCCOc2ccc(C)cc2)n1	-12%	i	13µM*	i
CCc1ccc(NC(=O)CN2C(=O)C(c3ccc(Cl)cc3)=NC23CCCCC3)cc1	x	i	0%	i
COc1ccc(CCC(=O)NCCc2csc(-c3cccc(C)c3)n2)cc1	x	i	u	i
CN(Cc1ccco1)S(=O)(=O)c1ccc2c(c1)CCN2C(=O)CC(C)(C)C	x	x	x	i
COc1ccc(-c2nnc3sc(COc4ccc(C)cc4)nn23)cc1	-9%	i	9%	i
SMILES	aSyn rescue	Abeta yeast res	TDP43 rescue	FUS yeast rescue
C=CCN(CC#Cc1ccc(OC)cc1)CC=C	x	x	x	i
CCO[C@@H]1OC(C(=O)Nc2ccccc2)=C[C@H](c2ccc(C(F)(F)F)cc2)[C@H]1CCCO	0%	u	13µM*	u
Cc1nn(C(C)C(=O)NC2CCCCC2)c(=O)c2c1sc1ccccc12 (stereo not drawn)	x	i	16%	i
O=C(COc1ccccc1)Nc1nc2c(s1)CCCC2	5%	u	28%	i
CCNC(=S)N/N=C(\C)c1ccc2ccccc2c1OC(F)F	-9%	5.6µM*	u	u
Cc1ccc(C(=O)N/C(=C\c2ccccc2)C(=O)NCc2cccnc2)cc1	-8%	i	2µM*	i
COc1ccc(C(=O)N2CCN(c3nc4c(C)c(Cl)ccc4s3)CC2)c(OC)c1	x	i	u	i
CCOC(=O)c1c(C)n(C)c2ccc(OCC(O)Cn3nc(C)c(Br)c3C)cc12 (stereo not drawn)	19%	i	16µM*	u
CCNC(=S)Nc1ccc(N2CCCCC2)cc1	-11%	i	3%	i
CCOc1ccccc1NC(=O)C1CCCN(S(=O)(=O)c2cccs2)C1 (stereo not drawn)	x	i	u	i
COc1ccc2c(c1)C(C)CC(C)(C)N2C(=O)NC1CCCCC1 (stereo not drawn)	1%	i	-23%	i
Cc1ccc(C(=O)C=Cc2ccc3c(c2)OCO3)c(C)c1	8%	i	u	i
COC(=O)c1cccc(NC(=O)c2cccc([N+](=O)[O-])c2)c1	0%	i	13µM*	i
CCCC(=O)OC12CCCN(C1)/C(=C/c1cccc(Cl)c1)C2 (stereo not drawn)	x	x	x	i
CNC(=O)c1c(NC(=O)c2ccc(N3C(=O)CCC3=O)cc2)sc2c1CCCC2	-12%	i	8%	u
O=C(CSc1cccc[n+]1[O-])N1CCCCCC1	0%	i	9%	i
COc1cccc(-c2ncc3ccccc3c2COC(=O)c2cccs2)c1	8%	i	35µM*	i
COc1cccc(NC(=O)c2csc3c2CCCC3)c1	-7%	i	18µM*	i
COc1ccc(S(=O)(=O)N2CCN(C(=O)c3oc4ccccc4c3C)CC2)cc1	-15%	i	11µM*	u
COc1ccc2[nH]cc(C(=O)CNc3nccs3)c2c1	3%	x	x	x
Cc1ccc(NC(=O)C2(NC(=O)c3cccc(N4C(=O)CSC4c4ccccc4)c3)CCCCC2)cc1 (stereo not drawn)	1%	i	-6%	28µM*
CNC(=O)C[C@H]1CC[C@H]2[C@@H](COc3ccc(NC(=O)Nc4ccccc4)cc3C(=O)N2C)O1	x	x	x	i
COc1cc(OC)cc(C(=O)Nc2cc3c(cc2N2CCCC2)n(C)c(=O)c(=O)n3C)c1	x	i	-3%	i
O=C(c1ccc2c(c1)N(Cc1ccc(Cl)cc1)C(=O)c1ccccc1S2(=O)=O)N1CCCCCC1	x	i	18%	28µM*
Cc1ccc2[nH]c3c(Cl)ncnc3c2c1	13%	i	7%	i
SMILES	aSyn rescue	Abeta yeast res	TDP43 rescue	FUS yeast rescue
O=C(O)c1[nH]n(-c2ccc(S(=O)(=O)O)cc2)c(=O)c1N=Nc1ccc(S(=O)(=O)O)cc1	1%	x	x	x
CCOC(=O)COc1ccc(C(C)c2ccc(NC(=O)OC(C)(C)C)cc2)cc1 (stereo not drawn)	x	x	x	i
Cc1ccc2[nH]c(-c3cccc(F)c3)cc(=O)c2c1	7%	i	19%	i
O=C(c1c[nH]c(C(=O)N2CCN(c3ccccc3F)CC2)c1)c1cccc(Cl)c1Cl	u	3.2µM*	25µM*	i
COc1ccccc1/C=C1\SC(N2CCC(C)CC2)=NC1=O	17%	i	13µM*	i
CCOC(=O)N1CCN(C(=O)c2ccc3nc(-c4ccccc4)c(-c4ccccc4)nc3c2)CC1	4%	i	18µM*	u
NC(=O)c1nsc(C(=O)N(c2ccccc2)C(C(=O)NC2CCCC2)c2ccc3ncccc3c2)c1N (stereo not drawn)	-1%	i	13%	i

Screening results as filed in PubChem BioAssay.
